# In PubChem BioAssay AID1259310 (The Scripps Research Institute Molecular Screening Center, 2017):
# Values joined by “and” are separate entries in the source; they are usually repeats but may differ in a detail not shown here. Equal entries are not always repeated. Out of some 650,000 compounds screened, about 850 (0.13%) were called active. For the sample, actives were picked, then their nearest neighbours and some compounds at random. Unmarked numbers belong to inactive results. Cut-off read from the data, not from the text of the source: active = normalized activity above about 1.9%; inactive = the rest.
# Target: F-box/WD repeat-containing protein 7 (Homo sapiens) (UniProt Q969H0)
# Test: FBW7 E3 ligase activators, primary screen, biochemical, AlphaScreen, human (AID 1259310);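 note: purified mutant Fbw7 with reduced substrate affinity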
# Settings: AlphaScreen FBW7–phospho-cyclin E peptide binding, activator screen; at 26.1 µM; stronger effect = higher value
# Chain of F-box/WD repeat-containing protein 7 (Homo sapiens) (Q969H0 whole entry, looked up): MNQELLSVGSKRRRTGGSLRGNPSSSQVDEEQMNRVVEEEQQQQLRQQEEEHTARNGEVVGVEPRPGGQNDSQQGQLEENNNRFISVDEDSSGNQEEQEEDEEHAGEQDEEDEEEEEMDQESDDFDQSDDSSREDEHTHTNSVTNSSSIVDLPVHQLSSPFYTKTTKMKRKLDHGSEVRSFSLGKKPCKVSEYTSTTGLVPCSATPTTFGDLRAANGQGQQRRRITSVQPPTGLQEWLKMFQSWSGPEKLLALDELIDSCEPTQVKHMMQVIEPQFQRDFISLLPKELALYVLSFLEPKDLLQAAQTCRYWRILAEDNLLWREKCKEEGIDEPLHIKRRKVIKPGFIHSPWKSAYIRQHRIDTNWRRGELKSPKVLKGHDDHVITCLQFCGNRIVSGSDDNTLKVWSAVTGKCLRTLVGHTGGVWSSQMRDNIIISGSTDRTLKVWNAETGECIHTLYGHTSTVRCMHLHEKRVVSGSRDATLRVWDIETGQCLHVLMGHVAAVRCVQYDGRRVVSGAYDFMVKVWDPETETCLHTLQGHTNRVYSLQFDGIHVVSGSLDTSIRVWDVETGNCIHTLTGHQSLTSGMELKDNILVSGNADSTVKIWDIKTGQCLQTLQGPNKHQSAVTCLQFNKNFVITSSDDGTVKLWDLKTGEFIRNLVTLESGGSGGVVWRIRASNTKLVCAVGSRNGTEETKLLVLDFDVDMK
row,SMILES,normalized activity (activation)
1,C=CCn1c(=NC(=O)c2ccccc2[N+](=O)[O-])sc2cc(S(N)(=O)=O)ccc21,0%
2,Cc1c(Cc2ccccc2)c(N2CCCCC2)n2c(nc3ccccc32)c1C#N,0.12%
3,CCOc1ccc(C(=O)Nc2ccccc2I)cc1[N+](=O)[O-],-0.08%
4,COCCNc1ncc(-c2cccs2)cn1,0.02%
5,COc1ccc(C(=O)NCCC(=O)NC2CCCC2)cc1OC,0.02%
6,CCCCSc1nnc2c(n1)OC(c1ccc(N(C)C)cc1)Nc1ccccc1-2 (centres undefined),0.3%
7,COc1ccc(C(c2nnnn2C(C)(C)C)N2CCN(c3ccccc3)CC2)cc1 (centres undefined),0.3%
8,O=C1C(=O)N(c2nc3ccccc3s2)C(c2ccc(O)cc2)/C1=C(\O)c1ccc(Cl)cc1 (centres undefined),-0.15%
9,Cc1ccc(C(=O)NC(C)C(c2cccs2)N2CCN(C)CC2)cc1 (centres undefined),-0.03%
10,CCc1nn(CC(=O)NCc2cccs2)c(=O)c2cc3ccsc3n12,-0.13%
11,CCN(CC)C(=O)Cn1ncn2c(cc3ccsc32)c1=O,-0.03%
12,O=C(CSc1n[nH]c(-c2cccs2)n1)NC(=O)NC12CC3CC(CC(C3)C1)C2,-0.03%
13,COc1ccc(-c2cc(NCCOc3ccccc3)nc(N)n2)cc1,0.12%
14,CCOC(=O)/C(C#N)=C/c1cc(C)n(-c2ccc(C(=O)OCC)cc2)c1C,-0.1% and -0.13%
15,O=C(O)CCCN1C(=O)C(=O)/C(=C(\O)c2ccccc2)C1c1cccc(F)c1 (centres undefined),-0.31%
16,N#Cc1c2c(c(-n3ccnc3)n3c1nc1ccccc13)CCC2,0.17%
17,O=C(CN(c1ccccc1)S(=O)(=O)c1ccccc1[N+](=O)[O-])N/N=C/c1ccco1,2.75% (active)
18,CCc1c(C)c(C#N)c2nc3ccccc3n2c1-n1ccnc1,2.07% (active)
19,O=C(CC(=O)c1ccccc1O)c1ccccc1,0.25%
20,c1cncc(-c2ncc(-c3ccncn3)c(-c3cccnc3)n2)c1,0.02%
21,CCC(C)(C)C(=O)Nc1ccc(S(N)(=O)=O)cc1,-0.09%
22,COc1nc(N=C(N)N)nc2c(C)cccc12,-0.06%
23,CN(C)c1cccc(Nc2cccc(C(=O)NC3CC3)n2)c1,-0.12%

row,SMILES,normalized activity (activation)
1,CCCCOC(=O)c1cccc(NC(=O)CN2C(=O)c3ccccc3C2=O)c1,0.09%
2,COc1ccccc1-c1cnc2c(NCc3cccs3)nccn12,-0.21%
3,CC(=O)c1ccc(N2C(=O)C3C(C2=O)C2(C)c4ccccc4C3(C)c3ccccc32)cc1 (centres undefined),-0.19%
4,Fc1ccc(C2CC(c3cccs3)=NN2c2nc(-c3ccccc3)cs2)cc1 (centres undefined),-0.01%
5,C=CCN(C)C(=O)c1c(C(F)(F)F)nc2c(OC)cccn12,0.11%
6,O=C(CSc1nnc(Nc2ccccc2)s1)c1ccc(F)cc1,-0.08%
7,COc1cc(Cl)c(C)cc1NC(=O)CCNC(=O)Cn1cnc2sc3c(c2c1=O)CCCC3,-0.1%
8,COc1ccc(OC)c(C2Nc3cccc4cccc(c34)N2)c1,0.03%
9,Nc1ccnc2cc(-c3ccccc3)nn12,-0.02%
10,C[N+](C)(C)CCNC(=O)c1c(O)c2c([nH]c1=O)CCCC2,0.2%
11,Cc1cccc(OCCC(=O)NNC(=O)Cc2cccn2C)c1,-0.11%
12,CCn1c(N2CCC(C(=O)NC3CCCCC3)CC2)nc2ccccc21,0.16%
13,CSc1ncc(C(=O)Nc2ccc3c(c2)OCCO3)c(C)n1,0.15%
14,O=C(NCc1nnc2n1CCN(Cc1c(F)cccc1Cl)CC2)c1ccccc1,-0.02%
15,O=C(CCCOc1ccc(Cl)cc1Cl)N1CCCC1,0.05%
16,CCCc1nn(CC(=O)N(C)C)c(=O)c2cc3ccsc3n12,3.43% (active)
17,CN(C)CCNC(=O)c1ccc(-c2cnc3c(NCc4ccc(F)cc4)nccn23)cc1,-0.01%
18,COc1cccc(-c2nc(C3CCCN(C(=O)CC(C)CC(=O)O)C3)n3ccccc23)c1 (centres undefined),0.94%
19,CCOc1ccc(Nc2nc(C)c([N+](=O)[O-])c(Nc3ccc(OC)cc3)n2)cc1,-0.11%
20,COCCOC(=O)C1=C(C)NC2=C(C(=O)CC(c3ccccc3)C2)C1c1cc(OC)ccc1OC (centres undefined),0.27%
21,CC1=C(C(=O)Nc2cccc(C(=O)Nc3cccc(Cl)c3C)c2)SCCO1,-0.1%
22,Cc1cc(C(=O)C(=O)c2nccn2C)c(C)n1C,0.04%
23,Cc1ccc(C)c(C(=O)Nc2ncc(S(=O)(=O)c3ccc([N+](=O)[O-])cc3)s2)c1,-0.16%

row,SMILES,normalized activity (activation)
1,Cc1c(C(=O)N2CCCC2)oc2c1-c1nn(CC(=O)N3CCCC3)cc1CC2,8.41% (active)
2,Cc1cc(C(=O)N2CCC(c3[nH]ncc3-c3ccncc3)CC2)c(C)[nH]1,0.63%
3,CC(=O)Nc1ccc(Nc2nc(Nc3cnccn3)nc3c2ncn3-c2ccccc2)cc1,2.09% (active)
4,CCSCCOC(=O)C1=C(C)NC2=C(C(=O)CC(c3ccccc3)C2)C1c1ccc(OC)cc1OC (centres undefined),2.28% (active)
5,CC1=C(C#N)C(=O)N(CCCO)C(=O)/C1=C\c1ccc(-c2ccc(Cl)cc2)o1,-0.06%
6,CCCCOc1ccc(/C=C/c2nc3ccccc3c(=O)n2-c2ccc(C)c(C)c2)cc1,-0.23%
7,CC(C)c1ccc(OCC(=O)N/N=C/c2cccnc2)cc1,-0.04%
8,COCCn1nnnc1C(c1cc2cc(C)c(C)cc2[nH]c1=O)N1CCCCC1 (centres undefined),-0.02%
9,Cc1ccc(-c2csc(/C(C#N)=C/c3ccccc3[N+](=O)[O-])n2)cc1,-0.09%
10,N/C(=N\OCc1cc2c(cc1Cl)OCO2)c1nonc1N,0.4%
11,COCCCN1C(=O)C2C(C(=O)Nc3cccc(C)c3)C3C=CC2(O3)C1C(=O)NC1CCCC(C)C1C (centres undefined),0.2%
12,O=C(c1nc2ccccc2s1)N1CCN(c2nc3ccccc3s2)CC1,0.01%
13,COc1ccccc1NS(=O)(=O)c1cccc(NC(=O)c2cc(=O)[nH]c(=O)[nH]2)c1,-0.11%
14,C=CCNC(=O)c1cc2c(=O)n3cccc(C)c3nc2n1C,0.17%
15,CC(=O)N(Cc1cc2cc(C)cc(C)c2[nH]c1=O)CC1CCCO1 (centres undefined),0.12%
16,CCOc1ccc2nc(NC(=O)c3cccc(C(=O)OC)n3)sc2c1,-0.02%
17,COc1cc(CNc2nccn3c(-c4ccc(F)cc4)cnc23)cc(OC)c1OC,1.85% (active)
18,CN(C)CCCNc1ncc2c(n1)c(=O)c(C#N)c1[nH]c3ccccc3c(=O)n12,-0.01%
19,COc1c(Cl)cc(Cl)cc1C(=O)Nc1ccccc1[N+](=O)[O-],-0.17%
20,O=C(Nc1ccc(I)cc1)OCCCc1ccccc1,0.21%
21,NNC(=O)CNC(=O)CNS(=O)(=O)c1ccc([N+](=O)[O-])cc1,1.97% (active)
22,COCCn1nnnc1C(c1cc2cc(C)cc(C)c2[nH]c1=O)N1CCOCC1 (centres undefined),2.29% (active)
23,Cc1ccc2[nH]cc(C(=O)c3ccccc3)c(=O)c2c1,0.18%

row,SMILES,normalized activity (activation)
1,COc1ccc(NC(=O)c2sc3nc(-c4cccc([N+](=O)[O-])c4)cn3c2C)cc1,-0.14%
2,Cc1ccc(N=c2scc(C)n2CCCO)cc1,-0.38%
3,N/C(=N\OC(=O)CCCOc1ccc(Cl)cc1Cl)c1nonc1N,4.98% (active)
4,COc1ccc(Br)cc1CN(C)Cn1cnc2ccccc21,-0.03%
5,COc1ccc(C2(O)CC(C(F)(F)F)=NN2C(=O)CCc2ccccc2)cc1 (centres undefined),0.67%
6,CN(C)c1ccccc1C(=O)c1ccccc1,2.06% (active)
7,Cc1c(C(=O)N2CCOCC2)oc2c1-c1nn(CC(=O)NC(C)c3ccccc3)cc1CC2 (centres undefined),-0.04%
8,COc1ccc(Cl)cc1C(=O)Nc1cccc(-c2nc3cc(Cl)ccc3o2)c1C,0.2%
9,O=C(Nc1ccc(C(=O)Nc2nccs2)cc1)c1ccc2c(c1)C(=O)N(c1ccccc1-c1ccccc1)C2=O,-0.08%
10,Cc1c(CCC#N)c(-n2ccnc2)n2c(nc3ccccc32)c1C#N,-0.21%
11,O=c1c(NCCN2CCCCCC2)c(-c2ccc(Cl)cc2)c1=O,0%
12,CCOC(=O)c1cnc2cc(C(F)(F)F)ccc2c1Nc1ccccc1F,-0.08%
13,CC(=O)Nc1ccc(C(=O)NNC(=O)C(C)Oc2ccc(Cl)cc2Cl)cc1 (centres undefined),-1.25%
14,CCOc1ccc(C(=O)Nc2cc3nn(-c4ccc(C)cc4)nc3cc2C)cc1[N+](=O)[O-],2.14% (active)
15,c1cnc(Sc2nnc3ccccn23)nc1,0.1%
16,O=C(COC(=O)c1ccccc1F)NCc1ccco1,-0.11%
17,COc1ccc(S(=O)(=O)NCC(=O)Nc2cccc(Br)c2)cc1OC,-0.15%
18,COC(=O)CSC1=C(C#N)C(c2ccccc2Cl)C(C(=O)Nc2ccccc2OC)=C(C)N1 (centres undefined),-0.06%
19,Cc1ccc2nc(NC(=O)c3cc(-c4ccc(Cl)s4)nc4ccccc34)sc2c1,-0.02%
20,CC(C)CNC(=O)c1ccccc1I,1.93% (active)
